Screening data deposited in PubChem by several laboratories.
A selection: hits, their analogues and other compounds. The true share with any hit is near 3.6%.
BoNT-A LC inh2 = inhibitors of Botulinum neurotoxin A light chain protease | multiplex microsphere protease substrate cleavage, flow cytometry | inhibition, % at 10 µM | 0.17% of 360,000 active | AID 588499
BoNT F protease = BoNT F light chain protease inhibition; Multiplex microsphere protease cleavage assay, flow cytometry; inhibition, % at 10 µM; 0.22% of 360,000 active; in the data active means inhibition above about 35%, passing the limit was not always enough; inconclusive means no clear call, values can overlap the other calls
Autofluor counter = counter-screen for toxin protease inhibitors: compound fluorescence; compound autofluorescence counterscreen, microsphere flow cytometry; active compounds read high; fluorescence intensity (concentration not given with the values); 3.1% of 360,000 active; in the data active means fluorescence intensity above about 16000; inconclusive means no clear call, values can overlap the other calls
SARS 3CLpro inh = SARS-CoV 3CLpro protease inhibition. AID 1706. inhibition, % at 6 µM. 0.14% of 290,000 active. recombinant SARS-CoV 3CLpro, quenched FRET peptide cleavage; in the data active means inhibition above about 12%
BJeLR viability = BJeLR cell viability loss; BJeLR (HRASV12) viability, CellTiter-Glo ATP luminescence, 48 h; inhibition, % (no concentration beside the values); 0.17% of 300,000 active; in the data active means inhibition above about 50%; inconclusive means no clear call, values can overlap the other calls
Anthrax LF prot = inhibitors of Bacillus anthracis lethal factor protease. P15917. multiplex microsphere protease cleavage assay, LF. inhibition, % at 10 µM. 0.12% of 360,000 active. AID 588501
Target sequence (P15917 whole entry, looked up): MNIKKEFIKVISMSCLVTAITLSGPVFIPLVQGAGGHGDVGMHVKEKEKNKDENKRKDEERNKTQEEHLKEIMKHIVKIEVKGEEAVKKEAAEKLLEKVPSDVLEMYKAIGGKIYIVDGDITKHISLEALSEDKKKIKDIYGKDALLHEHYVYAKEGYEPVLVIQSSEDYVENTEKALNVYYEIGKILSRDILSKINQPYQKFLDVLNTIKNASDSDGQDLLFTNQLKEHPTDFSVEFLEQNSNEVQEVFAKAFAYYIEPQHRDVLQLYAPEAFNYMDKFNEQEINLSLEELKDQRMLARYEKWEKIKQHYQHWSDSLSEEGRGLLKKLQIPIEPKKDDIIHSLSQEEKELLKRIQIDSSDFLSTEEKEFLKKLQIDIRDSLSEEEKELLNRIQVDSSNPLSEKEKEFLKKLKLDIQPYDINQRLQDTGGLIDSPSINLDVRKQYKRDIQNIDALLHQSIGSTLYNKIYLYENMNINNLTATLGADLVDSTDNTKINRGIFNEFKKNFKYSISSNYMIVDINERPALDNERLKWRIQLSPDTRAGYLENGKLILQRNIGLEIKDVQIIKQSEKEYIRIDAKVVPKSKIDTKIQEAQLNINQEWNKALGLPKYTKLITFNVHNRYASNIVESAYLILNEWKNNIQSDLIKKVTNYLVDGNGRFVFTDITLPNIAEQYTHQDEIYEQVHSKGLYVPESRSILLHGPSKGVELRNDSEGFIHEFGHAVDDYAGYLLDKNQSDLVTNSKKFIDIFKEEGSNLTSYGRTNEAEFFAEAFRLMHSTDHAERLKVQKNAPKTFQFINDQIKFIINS
Hits are given with their value; – = inactive; ? = inconclusive; · = no result given; ! = a repeat was not active. Unless noted, no stated cut-off is given here; in the data, active means inhibition above about 30%; inconclusive means no clear call, values can overlap the other calls; inactive means below that.

SMILES	BoNT-A LC inh2	BoNT F protease	Autofluor counter	SARS 3CLpro inh	BJeLR viability	Anthrax LF prot
COc1ccc(Oc2c(C)oc3cc(OC(=O)N4CCOCC4)ccc3c2=O)cc1	–	–	16237	–	–	–
CC1=C(C(=O)OCC2CCCO2)C(c2cccc(C(F)(F)F)c2)C2=C(CC(c3ccco3)CC2=O)N1 (stereo unspecified)	–	–	21820	–	–	–
Cc1ccccc1N(C(=O)Cn1nnc(-c2cccs2)n1)C(C(=O)NCCC(C)C)c1ccco1 (stereo unspecified)	–	–	–	–	–	–
COc1cccc(-c2cnc3c(NC(C)=O)cc(-c4ccccc4OC)cn23)c1	–	–	–	·	·	–
CCCN(Cc1nnc(-c2cccs2)o1)C(=O)CN1C(=O)NC2(CCC(C)CC2)C1=O (stereo unspecified)	–	–	–	·	·	–
C=CCNC(=O)c1cc(-c2ccc(Br)cc2)on1	–	–	22477	–	–	–
COc1ccc(CCNc2ccncn2)cc1OC	–	–	23028	–	–	–
Cc1ccc(S(=O)(=O)NCCC(=O)NC(C)CCc2ccccc2)cc1 (stereo unspecified)	–	–	?	·	–	–
Cc1cc(C(=O)CN2C(=O)c3ccccc3C2=O)c(C)n1Cc1cccs1	–	–	24091	–	–	–
COc1ccc(N(C(=O)c2ccco2)S(=O)(=O)c2cc(Cl)c(Cl)cc2Cl)cc1	–	–	23813	–	–	–
CCn1c(Cc2ccccc2)nnc1SCC(=O)c1c(N)n(C2CC2)c(=O)[nH]c1=O	–	–	–	·	·	–
COc1cccc(N2CN(CCc3ccccc3)CNC2=S)c1	–	50	–	–	–	?
CCOC(=O)c1c(NC(=S)Nc2ccc(OCC)cc2)sc2c1CCN(C)C2	–	–	–	–	–	–
O=C(CCl)N(c1ccccc1)C1CCCCC1	–	–	–	–	–	–
FC(F)(F)Oc1ccc(NC(=S)Nc2ccccc2N2CCOCC2)cc1	–	–	–	–	–	–
COc1ccc(OCc2n[nH]c(=S)n2-c2ccc(C)cc2)cc1	–	–	–	–	–	–
CCCCN1/C(=C/c2ccc3ccccc3[n+]2CC)Sc2ccccc21	–	–	–	–	–	–
O=C(c1ccco1)N1CCN(Cc2nc3ccccc3c(=O)n2-c2ccc(F)cc2)CC1	–	–	22917	–	–	–
O=C(Oc1ccc(-c2cnc3ccccc3n2)cc1)c1ccco1	–	–	20475	–	–	–
CC(=O)c1ccc(OC2(C)CCN(Cc3cc4ccccc4[nH]3)C2)cc1 (stereo unspecified)	–	–	–	·	·	–
C=CCN1C(=O)CSc2ccc(C(=O)N3CCC4(CC3)OCCO4)cc21	–	–	17917	–	–	–
COc1cccc(OCCOc2c(OC)cccc2OC)c1	–	37	–	–	–	–
O=C(Cc1coc2ccc3ccccc3c12)NCc1ccccc1	–	–	20707	–	–	–
CCC(C)(C)n1nnnc1C(C(C)C)N(Cc1cccnc1)Cc1ccco1 (stereo unspecified)	–	–	–	–	–	–
Oc1ccc(Cl)cc1CNc1ccc(Br)cn1	–	–	23615	–	–	–
SMILES	BoNT-A LC inh2	BoNT F protease	Autofluor counter	SARS 3CLpro inh	BJeLR viability	Anthrax LF prot
CCOC(=O)C1=C(C)NC2=C(C(=O)CCC2)C1c1cccnc1 (stereo unspecified)	–	–	23612	–	–	–
CCN(CC)c1ccc(/C=N/NC(=O)c2ccco2)c(O)c1	·	·	·	–	58	·
CCOc1ccc(S(=O)(=O)N(CC(=O)N2CCC(C(N)=O)CC2)c2ccc(F)cc2)cc1	–	–	–	–	–	–
Cc1nc(N)nc(N)c1Oc1ccc(Cl)cc1	–	–	–	·	·	–
COc1ccccc1NC(=O)CN1CCN(c2ccccn2)CC1	–	–	20530	–	–	–
O=C(COC(=O)CCC1CCCC1)Nc1ccc(Cl)cn1	–	–	17161	–	–	–
C=CCn1c(SCC(=O)N2CCCC2)nc2scc(-c3cccs3)c2c1=O	–	–	21895	–	–	–
COc1ccccc1N1CCN(CC(=O)Nc2ccc(Cl)c(C(F)(F)F)c2)CC1	–	–	16616	–	–	–
Cc1ccc(S(=O)(=O)NNC(=O)c2ccccc2O)cc1	–	39	–	–	–	–
CCCNC(=O)C(Cc1cccc(C#N)c1)NC(=O)c1ccc(C#N)cc1 (stereo unspecified)	–	–	–	·	·	–
Cc1noc(C)c1C(=O)N1CCN(CCc2ccccc2)CC1	?	–	24658	–	–	–
O=C(Cc1csc(N2CCOCC2)n1)N/N=C/c1ccc(F)cc1	–	–	20712	–	–	–
CC1Oc2ccccc2N(CC(=O)N(Cc2ccccc2)Cc2ccccn2)C1=O (stereo unspecified)	–	–	23187	–	–	–
Cc1ccc(NC(=O)c2ccc3c(c2)CCN3S(C)(=O)=O)c(C)c1	–	?	–	–	–	–
Cc1ccc(Cn2c(CN3CCN(C(=O)c4ccco4)CC3)nc3c2c(=O)n(C)c(=O)n3C)cc1	–	–	–	–	–	–
CC1CC(=O)N(CC(=O)Nc2ccc3c(c2)OCCO3)c2ccccc2S1 (stereo unspecified)	–	–	16421	–	–	–
O=C(NCCCN1CCCC1=O)c1ccc(S(=O)(=O)Nc2cccc(C(F)(F)F)c2)cc1	·	·	·	·	–	·
COCCOC(=O)C1=C(C)NC(=O)NC1c1cccc2ccccc12 (stereo unspecified)	–	–	–	–	–	–
O=C(N/N=C/c1cc2c3c(c1O)CCCN3CCC2)c1ccccc1O	–	–	–	–	53	–
Cc1cc(OCc2nn[nH]n2)c2c3c(c(=O)oc2c1)CCC3	–	–	19295	–	–	–
Cc1ccccc1NC(=O)Cn1c(=O)n(C)c2ccccc21	–	–	21084	–	–	–
Cc1ccccc1N(Cc1ccccc1F)S(C)(=O)=O	–	–	23221	–	–	–
CCOC(=O)C1CN(S(=O)(=O)c2ccccc2)C1	–	–	–	–	–	–
Nn1c(SCC(=O)Nc2ccc(F)cc2)nnc1-c1cccnc1	?	–	19014	–	–	–
COc1ccc(CN2CCN(C(=O)c3ccccc3C(=O)c3ccccc3)CC2)cc1OC	–	–	–	·	·	–
O=C(Nc1ccc(Cl)cn1)c1cccc(S(=O)(=O)N2CCOCC2)c1	–	–	20815	–	–	–
